Activity calls are given as the source filed them. Unless noted, how the calls were made is not given here.
What was measured:
[1] = compounds binding Alexa647 anti-His antibody – biochemical, small-molecule microarray, 635 nm fluorescence, artefact control for SMM control protein annotation, primary screen (AID 1128); conditions: higher = more signal;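 further: score merges feature fluorescence with signal-to-noise for each printed compound spot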
[2] = system: Human papillomavirus type 1a E7 protein (residues 1-88); assay: HPV1a E7 small-molecule binders, primary screen, biochemical, small-molecule microarray, residues 1-88, 635 nm (AID 1129); conditions: small-molecule microarray binding, fluorescence 635 nm; higher = more signal
[3] = target: Focal adhesion kinase 1 (Homo sapiens) (UniProt Q05397); assay: PTK2 protein binding on printed compound slides – biochemical, small-molecule microarray, 635/667 nm fluorescence, BSA, DTT, primary screen (AID 1130); conditions: 635 nm fluorescence, higher = more signal;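 further: composite of spot emission at 667 nm and signal to noise over triplicate slides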
Sequence of Focal adhesion kinase 1 (Homo sapiens) (Q05397 whole entry, looked up): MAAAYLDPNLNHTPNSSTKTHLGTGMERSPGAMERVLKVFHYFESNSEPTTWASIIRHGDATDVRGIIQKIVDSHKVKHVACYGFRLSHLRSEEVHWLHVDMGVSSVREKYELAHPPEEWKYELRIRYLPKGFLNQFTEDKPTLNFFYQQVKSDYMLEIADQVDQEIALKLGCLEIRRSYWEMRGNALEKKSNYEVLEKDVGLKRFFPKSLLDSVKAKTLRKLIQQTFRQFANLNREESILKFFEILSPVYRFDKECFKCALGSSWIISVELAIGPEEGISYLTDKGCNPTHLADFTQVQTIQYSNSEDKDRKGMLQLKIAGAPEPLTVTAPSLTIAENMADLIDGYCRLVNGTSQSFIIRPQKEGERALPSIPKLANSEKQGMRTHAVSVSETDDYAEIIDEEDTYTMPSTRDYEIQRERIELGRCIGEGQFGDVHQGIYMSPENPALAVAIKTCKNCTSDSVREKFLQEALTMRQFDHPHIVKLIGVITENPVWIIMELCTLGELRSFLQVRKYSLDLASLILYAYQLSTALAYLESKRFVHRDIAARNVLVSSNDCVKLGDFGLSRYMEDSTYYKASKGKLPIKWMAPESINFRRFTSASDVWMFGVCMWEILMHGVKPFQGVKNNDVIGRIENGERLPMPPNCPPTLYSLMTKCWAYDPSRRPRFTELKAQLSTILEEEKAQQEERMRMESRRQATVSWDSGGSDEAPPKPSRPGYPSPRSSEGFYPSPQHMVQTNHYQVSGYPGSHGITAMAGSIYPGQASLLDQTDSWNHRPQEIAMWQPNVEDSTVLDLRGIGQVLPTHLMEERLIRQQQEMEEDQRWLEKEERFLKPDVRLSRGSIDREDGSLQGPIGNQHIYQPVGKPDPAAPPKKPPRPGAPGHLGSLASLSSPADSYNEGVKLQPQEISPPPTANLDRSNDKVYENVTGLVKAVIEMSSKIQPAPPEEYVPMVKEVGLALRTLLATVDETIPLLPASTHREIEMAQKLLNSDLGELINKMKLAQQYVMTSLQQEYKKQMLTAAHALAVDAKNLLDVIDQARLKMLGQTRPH

[4] = system: Fibrinogen (Alexa647-labelled); assay: Alexa647-fibrinogen binding to printed small molecules – biochemical, small-molecule microarray, 635/667 nm fluorescence, artefact control for SMM control-protein annotation, profiling panel (AID 1131); conditions: fibrinogen-A647 binding fluorescence, higher = more signal;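 further: z-score merges 667 nm fluorescence with per-spot signal-to-noise over triplicate slides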
[5] = target: Follistatin (Homo sapiens) (UniProt P19883); assay: FST protein binding to printed compounds – biochemical, small-molecule microarray, 635/667 nm fluorescence, primary screen (AID 1132); conditions: 635 nm fluorescence, higher = more signal
Sequence of Follistatin (Homo sapiens) (P19883 whole entry, looked up): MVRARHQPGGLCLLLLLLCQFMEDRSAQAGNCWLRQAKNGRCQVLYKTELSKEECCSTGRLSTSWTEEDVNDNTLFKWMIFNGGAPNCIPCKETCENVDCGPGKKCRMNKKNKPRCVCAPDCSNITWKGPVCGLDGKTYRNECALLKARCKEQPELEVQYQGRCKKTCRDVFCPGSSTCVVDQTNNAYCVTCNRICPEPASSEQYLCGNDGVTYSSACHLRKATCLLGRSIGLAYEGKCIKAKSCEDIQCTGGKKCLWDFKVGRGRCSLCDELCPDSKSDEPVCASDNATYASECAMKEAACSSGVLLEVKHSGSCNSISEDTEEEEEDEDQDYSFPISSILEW

[6] = target: Fibroblast growth factor 2 (Homo sapiens) (UniProt P09038); assay: basic fibroblast growth factor binding to printed compounds – biochemical, small-molecule microarray, 635/667 nm fluorescence, primary screen (AID 1133); conditions: FGF2, fluorescence 635/667, higher = more signal
Sequence of Fibroblast growth factor 2 (Homo sapiens) (P09038 whole entry, looked up): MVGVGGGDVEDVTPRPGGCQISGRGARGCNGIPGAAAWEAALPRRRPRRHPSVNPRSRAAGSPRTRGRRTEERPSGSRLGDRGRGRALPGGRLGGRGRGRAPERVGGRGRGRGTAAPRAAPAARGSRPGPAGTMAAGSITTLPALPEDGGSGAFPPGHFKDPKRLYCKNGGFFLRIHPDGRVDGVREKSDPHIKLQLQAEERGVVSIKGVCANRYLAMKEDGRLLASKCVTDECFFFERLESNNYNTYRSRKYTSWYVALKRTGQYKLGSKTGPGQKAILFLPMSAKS

[7] = JC-1 mitochondrial potential readout, lung cancer cells – cell-based, A549, JC-1 fluorescence, basal, 24 h, 100 nL, profiling panel (AID 1138); conditions: higher = more signal;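 further: A549 lung adenocarcinoma cells under basal conditions with no added stimulus; test concentration not given here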
Lefty1 = Lefty1 protein binding to printed compounds – biochemical, small-molecule microarray, 635/667 nm fluorescence, primary screen (AID 1139); conditions: fluorescence 635/667, higher = more signal
[8] = system: wheat germ agglutinin (Triticum aestivum), Alexa647-labelled; assay: Alexa647-WGA lectin binding to printed small molecules – biochemical, small-molecule microarray, 635/667 nm fluorescence, artefact control for SMM control-protein annotation, profiling panel (AID 1140); conditions: WGA-A647 binding, 635 nm fluorescence, higher = more signal;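 further: score merges 667 nm feature emission with signal to noise over triplicate slides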
[9] = target: Luciferin 4-monooxygenase (Photinus pyralis) (UniProt P08659); assay: inhibition of purified Photinus pyralis luciferase – biochemical, luminescence, purified enzyme, 2006 set, primary screen (AID 1141); conditions: purified firefly luciferase, SteadyGlo luminescence, 30 min; higher = more signal, called active from +8 up or from −8 down;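 further: cell-free assay with purified firefly luciferase at 100 ng per well in PBS; test concentration not given here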
Sequence of Luciferin 4-monooxygenase (Photinus pyralis) (P08659 whole entry, looked up): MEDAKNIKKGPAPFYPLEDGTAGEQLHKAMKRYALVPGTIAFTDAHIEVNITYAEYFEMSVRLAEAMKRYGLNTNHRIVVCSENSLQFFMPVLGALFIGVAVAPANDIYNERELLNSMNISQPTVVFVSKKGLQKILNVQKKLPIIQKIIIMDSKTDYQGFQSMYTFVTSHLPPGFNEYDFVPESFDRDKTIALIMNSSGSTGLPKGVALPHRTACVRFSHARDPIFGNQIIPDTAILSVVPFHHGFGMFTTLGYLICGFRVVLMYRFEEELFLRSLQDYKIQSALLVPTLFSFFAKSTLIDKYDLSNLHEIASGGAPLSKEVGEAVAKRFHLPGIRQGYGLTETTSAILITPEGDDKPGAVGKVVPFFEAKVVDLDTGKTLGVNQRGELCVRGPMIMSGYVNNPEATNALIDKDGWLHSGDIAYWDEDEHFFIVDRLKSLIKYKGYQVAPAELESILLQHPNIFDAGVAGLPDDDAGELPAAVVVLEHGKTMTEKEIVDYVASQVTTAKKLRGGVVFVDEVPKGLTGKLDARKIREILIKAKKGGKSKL

[10] = system: Wnt5a (protein binding on small-molecule microarray); assay: small molecules binding Wnt5a protein – biophysical, small-molecule microarray, 635/667 nm fluorescence, primary screen (AID 1142); conditions: 635 nm fluorescence, higher = more signal;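 further: fluorescence read at 667 nm with signal to noise per printed feature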
[11] = ATP-based viability of Huh7 replicon cells – cell-based, CellTiter-Glo luminescence, basal, 48 h, cytotoxicity control for HCV replication inhibitor project, primary screen (AID 1143); conditions: higher = more signal, called active from +8 up or from −8 down;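 further: Huh7 hepatoma cells carrying a hepatitis C replication reporter with no stimulus; test concentration not given here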
[12] = Pseudomonas biofilm growth suppression – PAO1 strain, BacTiter-Glo luminescence, LB-PBS, primary screen (AID 1144); conditions: P. aeruginosa PAO1 biofilm, 12 h, higher = more signal
[13] = basal CRE-LacZ reporter activity in PC12 – cell-based, unstimulated, primary screen (AID 1145); conditions: no forskolin, luminescence, 4.5 h, higher = more signal, called active from +8 up or from −8 down
[14] = forskolin-driven CRE-LacZ activity in PC12 – cell-based, CRE-LacZ reporter, forskolin-stimulated, primary screen (AID 1146); conditions: luminescence, 4.5 h, higher = more signal, called active from +8 up or from −8 down;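 further: PC12 cells with 6xCRE LacZ reporter stimulated by forskolin 10 µM; beta-galactosidase reporter signal reflecting CREB driven transcription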
[15] = target: Streptavidin (Streptomyces avidinii) (UniProt P22629); assay: compounds binding control protein streptavidin – biophysical, small-molecule microarray, 635/667 nm fluorescence, artefact control for SMM compound annotation, primary screen (AID 1147); conditions: higher = more signal;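 further: signal reflects streptavidin binding to arrayed compounds as a control protein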
Sequence of Streptavidin (Streptomyces avidinii) (P22629 whole entry, looked up): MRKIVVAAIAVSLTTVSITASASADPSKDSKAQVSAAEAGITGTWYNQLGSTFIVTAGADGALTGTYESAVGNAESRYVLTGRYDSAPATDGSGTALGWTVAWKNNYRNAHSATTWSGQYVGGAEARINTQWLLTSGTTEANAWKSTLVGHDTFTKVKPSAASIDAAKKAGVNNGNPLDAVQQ

[16] = probe aInhba binding on compound microarray – biochemical, small-molecule microarray, 635/667 nm fluorescence, primary screen (AID 1148); conditions: higher = more signal;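 further: score merges 667nm spot fluorescence with signal-to-noise for antibody binding to printed compounds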
Torsin-1A (Homo sapiens) [17] = target: Torsin-1A (Homo sapiens) (UniProt O14656); assay: TOR1A wild-type binding on microarray – cell lysate, small-molecule microarray, lysate, 635/667 nm, primary screen (AID 1149); conditions: COS7 hTOR1A-WT lysate, 635 nm fluorescence, higher = more signal
Sequence of Torsin-1A (Homo sapiens) (O14656 whole entry, looked up): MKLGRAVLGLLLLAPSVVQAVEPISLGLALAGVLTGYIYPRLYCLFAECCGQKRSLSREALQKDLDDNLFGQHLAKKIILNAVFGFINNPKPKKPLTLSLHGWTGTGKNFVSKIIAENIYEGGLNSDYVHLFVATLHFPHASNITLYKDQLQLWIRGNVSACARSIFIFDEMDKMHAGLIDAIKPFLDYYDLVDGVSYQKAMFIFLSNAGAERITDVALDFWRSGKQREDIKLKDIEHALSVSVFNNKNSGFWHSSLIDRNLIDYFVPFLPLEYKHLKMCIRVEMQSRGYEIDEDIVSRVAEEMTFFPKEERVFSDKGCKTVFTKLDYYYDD

Torsin-1A (Homo sapiens) [18] = target: Torsin-1A (Homo sapiens) (UniProt O14656); assay: torsin A mutant lysate binding on microarrays – cell lysate, small-molecule microarray, COS7 lysate, 635/667 nm fluorescence, primary screen (AID 1150); conditions: COS7 hTOR1A mutant lysate, 635 nm fluorescence, higher = more signal;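 further: score pools 667 nm emission and signal to noise measuring lysate protein binding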
[19] = system: Sonic hedgehog protein (Shh); assay: Sonic hedgehog microarray binding compounds – biochemical, small-molecule microarray, 635/667 nm fluorescence, primary screen (AID 1151); conditions: 635 nm fluorescence, higher = more signal;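 further: Shh protein binding to compounds spotted on small-molecule microarray slides; score combines spot fluorescence intensity with signal-to-noise across triplicate slides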

Row | Structure (SMILES) | composite z-score [1] | composite z-score [2] | composite z-score [3] | composite z-score [4] | composite z-score [5] | composite z-score [6] | z-score [7] | composite z-score (Lefty1) | composite z-score [8] | z-score [9] | composite z-score [10] | z-score [11] | z-score [12] | z-score [13] | z-score [14] | composite z-score [15] | composite z-score [16] | composite z-score (Torsin-1A (Homo sapiens) [17]) | composite z-score (Torsin-1A (Homo sapiens) [18]) | composite z-score [19]
1 | COc1cccc([C@H](O)Cn2cc(-c3ccc(CON=C(C)C)cc3)nn2)c1 | 0.0043 | -1.15 | -0.351 | -1.01 | -0.46 | -0.153 | -0.442 | -0.324 | -0.3 | 0.278 (inactive) | -0.0033 | -0.385 (inactive) | -0.24 (inactive) | 1.55 (inactive) | -0.222 (inactive) | -0.207 | 0.0082 | 0.0944 | 0.271 | -0.348
2 | CCN1C(=O)[C@H]2[C@H]3[C@H](O)[C@H](O)CC(=NOCC=C(C)CCC=C(C)C)[C@@H]3CC[C@H]2C1=O | 0.521 | 0.344 | -0.0746 | 0.493 | 1.31 | 1.01 | -0.717 | 1.23 | -0.207 | 0.146 (inactive) | 0.288 | -2.44 (inactive) | 0.17 (inactive) | -0.115 (inactive) | -0.157 (inactive) | -0.43 | -0.204 | 2.38 | 0.981 | 2.07
3 | CO[C@@H]1COC(=O)[C@H](COCc2ccccc2)NC(=O)CC=C[C@@H](C)[C@H](OC)COC(=O)[C@@H](C)NC(=O)CC=C[C@H]1C | -1.39 | -1.64 | -0.474 | -1.65 | 1.07 | 1.16 | 1.27 | 0.979 | -0.999 | -0.963 (inactive) | -0.128 | -0.0313 (inactive) | 0.104 (inactive) | 0.337 (inactive) | -0.803 (inactive) | -0.801 | -0.179 | 1.53 | 0.544 | 1.92
4 | CCOC(=O)[C@H](Cc1ccccc1)NC(=O)CCC1CC(OC(=O)NCc2ccc3c(c2)OCO3)CC2(CCCC(COC(=O)NCCOc3ccccc3)O2)O1 (stereo not given in full) | 0.777 | 1.16 | -0.0176 | 0.96 | 0.875 | 0.776 | 1.37 | 1.2 | 0.304 | 0.289 (inactive) | 0.0544 | -0.464 (inactive) | -1.09 (inactive) | -0.793 (inactive) | -0.361 (inactive) | 0.411 | -0.177 | 0.662 | 0.184 | 1.6
5 | CC(C)=NOC(C)CN1CCCCc2nc(C)c(C)cc21 (stereo not given) | 0.734 | -0.368 | -0.368 | 0.755 | 0.886 | 0.234 | 0.23 | 0.603 | -0.0583 | -0.327 (inactive) | 0.243 | 0.479 (inactive) | 0.282 (inactive) | -0.236 (inactive) | 0.0266 (inactive) | -0.28 | 0.0314 | 0.765 | 0.346 | 0.681
6 | COCOc1ccc(Br)cc1C(=O)C=Cc1ccc2c(c1)OCO2 | 0.263 | -0.396 | -0.141 | 0.962 | 0.516 | 0.449 | 2.57 | 0.471 | 0.69 | -2.08 (inactive) | -0.18 | -3.9 (inactive) | -1.46 (inactive) | 15.5 (active) | 5.69 (inactive) | -0.0743 | -0.182 | 0.61 | 0.281 | 0.487
7 | CCN1C(=O)[C@H]2[C@H]3[C@H](O)[C@H](O)CC(=NO[C@@H]4O[C@H](COC(C)=O)[C@@H](OC(C)=O)[C@H](OC(C)=O)[C@H]4OC(C)=O)[C@@H]3CC[C@H]2C1=O | -0.36 | 0.839 | 0.211 | 0.744 | 0.898 | 0.747 | -0.282 | 1.6 | 0.696 | 1.15 (inactive) | 0.352 | 0.772 (inactive) | 1.22 (inactive) | -0.882 (inactive) | 0.171 (inactive) | 0.0251 | -0.0221 | 0.331 | 0.0248 | 1.03
8 | O=C(NCCC[N+]1=CC=NC1c1ccccc1)N1CCCc2nc(-c3ccc(Br)cc3)ccc21 (stereo not given) | 0.862 | -0.493 | 0.183 | 0.692 | 0.733 | 0.208 | 1.76 | 0.27 | -0.471 | 0.395 (inactive) | -0.215 | -2.49 (inactive) | 0.616 (inactive) | -0.888 (inactive) | -0.0384 (inactive) | 0.0054 | -0.118 | 0.291 | 0.405 | 0.322
9 | CCOC(=O)[C@H](Cc1ccccc1)NC(=O)CCC1CC(OC(=O)NCc2cccc3ccccc23)CC2(CCCC(COC(=O)NCc3ccc4c(c3)OCO4)O2)O1 (stereo not given in full) | 0.209 | 0.397 | 0.338 | 0.508 | 0.222 | 0.982 | 0.4 | 0.659 | -0.074 | -0.323 (inactive) | 0.123 | -0.301 (inactive) | -0.548 (inactive) | -0.0767 (inactive) | -0.0564 (inactive) | -0.0007 | -0.0762 | 0.0755 | -0.497 | 0.466
10 | CCCNC(=O)OC[C@H]1O[C@H](CCON=C2C[C@@H](O)[C@@H](O)[C@@H]3[C@@H]4C(=O)N(CC)C(=O)[C@@H]4CC[C@@H]23)C=C[C@@H]1Oc1ccc(OC)cc1 | 1.44 | 0.94 | 0.158 | 0.946 | 1.14 | 0.622 | -0.517 | 1.3 | 0.697 | 0.321 (inactive) | 0.0561 | -0.402 (inactive) | 1.08 (inactive) | 0.68 (inactive) | 0.23 (inactive) | 0.842 | 0.0256 | 0.509 | 0.43 | 1.33
